# The supplement of paper PMC8975748
# Structures can show the parent of a compound that is named as a salt. ± gives the standard deviation of the averaged measurements.
# How the values were obtained:
# [1] = test system: Saccharomyces cerevisiae BY4741 SeMeCo community; test: mean cell size (pixel area) (pixels); higher = larger cells; details: 10 µM; 24 h; SM minimal medium
# In short: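 A four-plasmid fluorescent Saccharomyces cerevisiae BY4741 community was tested; each plasmid complements one auxotrophy and carries a fluorescent marker. An overnight preculture at OD600 = 1.0 was diluted to OD600 = 0.3, and 70 µl was added to 384-well plates acoustically predosed with drug (final 10 µM) in SM medium for 24 h. Cells were fixed with paraformaldehyde and imaged by automated confocal microscopy, with analysis in Harmony. Mean cell pixel area per well is averaged over 3 replicates. Same SeMeCo high-content imaging drug screen: Selleck FDA-approved drugs at 10 µM, 24 h in SM medium, 384-well plates, 3 replicates.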
# [2] = test system: Saccharomyces cerevisiae BY4741 SeMeCo community; test: z-score of prototroph abundance vs DMSO median; higher = larger share of this subpopulation than in DMSO controls; details: 10 µM; 24 h; SM minimal medium; subpopulation (auxotrophy): Prototroph
# In short: (§1)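 Four plasmids, each restoring a single auxotrophy and encoding a distinct fluorescent protein, were carried by a Saccharomyces cerevisiae BY4741 community. After overnight growth to OD600 1.0 and dilution to 0.3, 70 µl per well was grown for 24 h in minimal SM medium on 384-well plates acoustically predosed with library drugs at 10 µM final. Following paraformaldehyde fixation, automated confocal microscopy was used, with single-auxotroph fluorescent strains defining thresholds and autofluorescence correction. Subpopulation abundance was then scored as a z-score against the vehicle-well median.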
# [3] = test system: Saccharomyces cerevisiae BY4741 SeMeCo community; test: z-score of subpopulation abundance vs DMSO median, subpopulation auxotrophic for M; higher = larger share of this subpopulation than in DMSO controls; details: 10 µM; 24 h; SM minimal medium; subpopulation (auxotrophy): M
# In short: as §1
# [4] = test system: Saccharomyces cerevisiae BY4741 SeMeCo community; test: z-score of subpopulation abundance vs DMSO median, subpopulation auxotrophic for L; higher = larger share of this subpopulation than in DMSO controls; details: 10 µM; 24 h; SM minimal medium; subpopulation (auxotrophy): L
# In short: as §1
# [5] = test system: Saccharomyces cerevisiae BY4741 SeMeCo community; test: z-score of subpopulation abundance vs DMSO median, subpopulation auxotrophic for H; higher = larger share of this subpopulation than in DMSO controls; details: 10 µM; 24 h; SM minimal medium; subpopulation (auxotrophy): H
# In short: as §1
# [6] = test system: Saccharomyces cerevisiae BY4741 SeMeCo community; test: z-score of subpopulation abundance vs DMSO median, subpopulation auxotrophic for LU; higher = larger share of this subpopulation than in DMSO controls; details: 10 µM; 24 h; SM minimal medium; subpopulation (auxotrophy): LU
# In short: as §1
# [7] = test system: Saccharomyces cerevisiae BY4741 SeMeCo community; test: z-score of subpopulation abundance vs DMSO median, subpopulation auxotrophic for HM; higher = larger share of this subpopulation than in DMSO controls; details: 10 µM; 24 h; SM minimal medium; subpopulation (auxotrophy): HM
# In short: as §1
# [8] = test system: Saccharomyces cerevisiae BY4741 SeMeCo community; test: z-score of subpopulation abundance vs DMSO median, subpopulation auxotrophic for HU; higher = larger share of this subpopulation than in DMSO controls; details: 10 µM; 24 h; SM minimal medium; subpopulation (auxotrophy): HU
# In short: as §1
# [9] = test system: Saccharomyces cerevisiae BY4741 SeMeCo community; test: z-score of subpopulation abundance vs DMSO median, subpopulation auxotrophic for UM; higher = larger share of this subpopulation than in DMSO controls; details: 10 µM; 24 h; SM minimal medium; subpopulation (auxotrophy): UM
# In short: as §1
# [10] = test system: Saccharomyces cerevisiae BY4741 SeMeCo community; test: z-score of subpopulation abundance vs DMSO median, subpopulation auxotrophic for HL; higher = larger share of this subpopulation than in DMSO controls; details: 10 µM; 24 h; SM minimal medium; subpopulation (auxotrophy): HL
# In short: as §1
# [11] = test system: Saccharomyces cerevisiae BY4741 SeMeCo community; test: z-score of subpopulation abundance vs DMSO median, subpopulation auxotrophic for HLU; higher = larger share of this subpopulation than in DMSO controls; details: 10 µM; 24 h; SM minimal medium; subpopulation (auxotrophy): HLU
# In short: as §1
# [12] = test system: Saccharomyces cerevisiae BY4741 SeMeCo community; test: z-score of subpopulation abundance vs DMSO median, subpopulation auxotrophic for HLM; higher = larger share of this subpopulation than in DMSO controls; details: 10 µM; 24 h; SM minimal medium; subpopulation (auxotrophy): HLM
# In short: as §1
# [13] = test system: Saccharomyces cerevisiae BY4741 SeMeCo community; test: z-score of subpopulation abundance vs DMSO median, subpopulation auxotrophic for HUM; higher = larger share of this subpopulation than in DMSO controls; details: 10 µM; 24 h; SM minimal medium; subpopulation (auxotrophy): HUM
# In short: as §1
# [14] = test system: Saccharomyces cerevisiae BY4741 SeMeCo community; test: z-score of subpopulation abundance vs DMSO median, subpopulation auxotrophic for LUM; higher = larger share of this subpopulation than in DMSO controls; details: 10 µM; 24 h; SM minimal medium; subpopulation (auxotrophy): LUM
# In short: as §1
# [15] = test system: Saccharomyces cerevisiae BY4741 SeMeCo community; test: z-score of subpopulation abundance vs DMSO median, subpopulation auxotrophic for HLUM; higher = larger share of this subpopulation than in DMSO controls; details: 10 µM; 24 h; SM minimal medium; subpopulation (auxotrophy): HLUM
# In short: as §1
# [16] = test system: Saccharomyces cerevisiae BY4741 SeMeCo community; test: z-score of subpopulation abundance vs DMSO median, subpopulation auxotrophic for U; higher = larger share of this subpopulation than in DMSO controls; details: 10 µM; 24 h; SM minimal medium; subpopulation (auxotrophy): U
# In short: as §1
# [17] = test system: Saccharomyces cerevisiae BY4741 SeMeCo community; test: z-score of subpopulation abundance vs DMSO median, subpopulation auxotrophic for LM; higher = larger share of this subpopulation than in DMSO controls; details: 10 µM; 24 h; SM minimal medium; subpopulation (auxotrophy): LM
# In short: as §1
Structure (SMILES),mean cell size [1],z-score of prototroph abundance [2],z-score of subpopulation abundance [3],z-score of subpopulation abundance [4],z-score of subpopulation abundance [5],z-score of subpopulation abundance [6],z-score of subpopulation abundance [7],z-score of subpopulation abundance [8],z-score of subpopulation abundance [9],z-score of subpopulation abundance [10],z-score of subpopulation abundance [11],z-score of subpopulation abundance [12],z-score of subpopulation abundance [13],z-score of subpopulation abundance [14],z-score of subpopulation abundance [15],z-score of subpopulation abundance [16],z-score of subpopulation abundance [17]
CC(NCCC(c1ccccc1)c1ccccc1)c1ccccc1 (stereo unspecified) [Fendiline hydrochloride],12.1 ± 0.2,1.56,-1.56,0.03,-1.47,-0.77,-1.15,-0.97,-1.15,-0.41,-0.27,-0.59,-0.72,0.05,-0.29,,
CN1CCN(c2c(F)cc3c(=O)c(C(=O)O)cn4c3c2OCN4C)CC1 [Marbofloxacin],12.1 ± 0.38,0.49,0.52,-1.17,,0.12,-0.43,-0.06,-0.02,-0.85,-0.27,-0.54,0.33,-0.82,-0.72,0.59,
O=C(c1ccccc1)c1ccc2n1CCC2C(=O)O (stereo unspecified) [Ketorolac tromethamine salt],12.3 ± 0.19,0.48,0.27,0.3,0.35,-0.75,,-0.79,-0.28,-0.19,-0.16,-0.09,-0.75,-0.12,,-0.92,-0.1
COc1ccccc1N1CCN(CCCNc2cc(=O)n(C)c(=O)n2C)CC1 [Urapidil HCl],12.49 ± 0.088,-0.23,-0.32,-1,-0.78,0.29,-0.81,0.01,0,-0.53,-0.11,-0.67,-0.59,-0.71,-0.28,1.09,
CN(C)CCc1c[nH]c2ccc(Cn3cncn3)cc12 [Rizatriptan Benzoate],12.63 ± 0.099,0.05,-0.1,0.9,0.25,0.31,,-0.96,-1.14,0.75,0.78,0.35,-0.59,,0.89,-0.69,1.18
OCCN1CCN(CCCN2c3ccccc3Sc3ccc(Cl)cc32)CC1 [Perphenazine],12.3 ± 0.2,-0.28,-0.42,-0.47,0.04,0.15,0.07,0.72,0.06,0.11,0.1,0,0.73,0.66,,0.29,
Oc1c(I)cc(I)c2cccnc12 [Diiodohydroxyquinoline],12.1 ± 0.48,-3.05,-0.3,0.99,2.75,3.93,2.21,2.97,0.65,2.9,4.17,2.46,1.2,,1.67,2.25,
